In ChEMBL document CHEMBL3433997, “St. Jude Leishmania screening dataset” (2016):

What was measured:
Assay type in all cases: functional
[1] = molecular target: Solute carrier family 2, facilitated glucose transporter member 1 (Homo sapiens) (UniProt P11166); assay: ST_JUDE_LEISH: Cytotoxicity at 2uM final concentration against transgenic Leishmania Mexicana promastigotes LmGLUT1 that are glucose transport deficient and complemented with the human glucose transporter GLUT1. Activity is measured by DNA content using SYBR green in vitro
[2] = molecular target: Hexose transporter 1 (Plasmodium falciparum) (UniProt O97467); assay: ST_JUDE_LEISH: Cytotoxicity at 2uM final concentration against transgenic Leishmania Mexicana promastigotes LmPfHT that are glucose transport deficient and complemented with the Plasmodium falciparum hexose transporter. Activity is measured by DNA content using SYBR green in vitro
[3] = molecular target: Glucose transporter (Leishmania mexicana) (UniProt O61059); assay: ST_JUDE_LEISH: Cytotoxicity at 2uM final concentration against transgenic Leishmania Mexicana promastigotes LmGT2 that are glucose transport deficient and complemented with the L. Mexicana glucose transporter 2. Activity is measured by DNA content using SYBR green in vitro

Solute carrier family 2, facilitated glucose transporter member 1 (Homo sapiens), sequence (P11166 whole entry): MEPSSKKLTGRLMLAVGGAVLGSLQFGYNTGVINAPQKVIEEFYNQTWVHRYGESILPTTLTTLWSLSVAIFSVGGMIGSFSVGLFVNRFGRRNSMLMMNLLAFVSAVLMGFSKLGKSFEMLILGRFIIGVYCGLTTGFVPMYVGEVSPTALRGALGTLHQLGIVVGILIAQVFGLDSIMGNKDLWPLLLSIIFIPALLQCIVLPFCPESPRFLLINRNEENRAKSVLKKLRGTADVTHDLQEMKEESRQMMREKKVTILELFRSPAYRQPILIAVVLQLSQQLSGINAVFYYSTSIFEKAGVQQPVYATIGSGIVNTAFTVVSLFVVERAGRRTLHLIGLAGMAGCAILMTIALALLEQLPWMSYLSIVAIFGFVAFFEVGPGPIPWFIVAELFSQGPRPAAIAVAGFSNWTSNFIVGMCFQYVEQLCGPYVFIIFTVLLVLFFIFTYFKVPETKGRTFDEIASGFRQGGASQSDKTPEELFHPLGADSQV

| SMILES | inhibition [1] | inhibition [2] | inhibition [3] |
| --- | --- | --- | --- |
| COc1ccc(Cn2c(Nc3cccc(C(F)(F)F)c3)nc3cc(C(=O)NCCN4CCCC4)ccc32)cc1Cl | 0.36% | -0.47% | 0.72% |
| O=C(Nc1cccc(-c2ccc(-c3nc4cc(C(F)(F)F)ccc4[nH]3)cc2)c1)Nc1ccc(F)c(F)c1F | -0.86% | 0.2% | 0.37% |
| CCC(C)NC(=O)Nc1ccc(-c2cccc(-c3nc4cccc(C)c4[nH]3)c2)cc1 (stereo unspecified) | 0.47% | 0.26% | -0.8% |
| COc1ccc2nccc([C@@H](O)CN3CCC(NCc4nc5ccc(F)cc5[nH]4)CC3)c2c1 | 2.34% | 1.93% | 2.2% |
| CCOCCCn1c(=N)c(C(=O)NCc2ccc(F)cc2)cc2c(=O)n3cccc(C)c3nc21 | 4.22% | 10.1% | -1.34% |
| Cc1c(Cl)cccc1N=C(S)NN=Cc1ccccn1 | 1.43% | 2.56% | -0.2% |
| COc1ccc(CN2CCN(C(=O)c3cccs3)CC2)c(O)c1 | 10.5% | 11.1% | 8.97% |
| CN(C)CCNCc1cccc(-c2ccc3c(Nc4ccc(Oc5ccccn5)cc4)ccnc3c2)c1 | 0.48% | 1.4% | 0.21% |
| Cc1cccc2nc(-c3ccc(-c4ccc(NC(=O)Nc5ccsc5)cc4)cc3)[nH]c12 | 0.7% | -0.26% | -0.35% |
| CCCN1CCc2c(sc3nc(SCC(=O)Nc4ccc(C)cc4)n(-c4ccc(C)cc4)c(=O)c23)C1 | 6.06% | 3.25% | 3.72% |
| CCC[C@@H]([C@@H](CC1CCC(C)CC1)C(=O)N[C@@H](CCCCNC(=O)c1ccccn1)C(=O)Nc1nccs1)N(O)C=O (stereo partly specified) | 2.27% | 4.29% | 1.8% |
| COc1ccc(Cn2ncc3c4c(N)nc(N)nc4ccc32)cc1OC | 86.6% | 82.8% | 73% |
| Cc1onc(-c2ccc(Cl)cc2)c1-c1ccnn1S(=O)(=O)c1ccc(Cl)cc1 | -0.16% | 4.29% | 1.91% |
| CCN(CC)CCN(Cc1ccc(-c2ccc(C(F)(F)F)cc2)cc1)C(=O)Cn1c(CCc2c(F)cccc2F)nc(=O)c2ccccc21 | 4.96% | 4.88% | 5.59% |
| Cc1nc2nc(N)nc(N)c2c(C)c1Cc1ccc(C(F)(F)F)cc1 | 32.9% | 38.8% | 28.9% |
| CN(C)CCNCc1ncsc1-c1ccc2c(Nc3ccc(F)cc3Cl)ccnc2c1 | 3.88% | 4.3% | 4.59% |

| SMILES | inhibition [1] | inhibition [2] | inhibition [3] |
| --- | --- | --- | --- |
| CN1CCN(c2ccnc3ccc(NC(=O)Cc4ccc(-c5ccncc5)c5ccccc45)cc23)CC1 | -3.69% | 0.37% | -0.2% |
| CCC1CN2CCc3c([nH]c4ccccc34)[C@@H]2C[C@@H]1CC1NCCc2cc(OC)c(OC)cc21 (stereo partly specified) | -0.82% | -1.25% | -1.42% |
| FC(F)(F)c1ccc2[nH]c(-c3ccc(-c4ccc(CNCCN5CCNCC5)cc4)s3)nc2c1 | 9.4% | 10.4% | 9.03% |
| Cc1ccc(-c2cccc3c(NC(=O)Nc4ccc5nccc(N6CCN(C)CC6)c5c4)cccc23)cn1 | 0.51% | 0.17% | 7.64% |
| O=C(Cc1cccc(O)c1)Nc1ccc(-c2cccc(-c3nc4cc(C(F)(F)F)ccc4[nH]3)c2)cc1 | -0.18% | 1.54% | 0.62% |
| CCCCNC(=O)[C@@H](NC(=O)c1ccc(O)c(-c2ccc(Cl)c(Cl)c2)c1)C(C)C | 4.49% | 4.37% | 3.47% |
| COc1ccc(NC(=O)c2ccc(C=Cc3ccc(C(F)(F)F)cc3)cc2)cc1N1CCN(C)CC1 | 0.43% | 0.25% | -0.41% |
| Oc1ccccc1-c1nc2cccnc2n1CCc1cccc(C(F)(F)F)c1 | 4.81% | 3.7% | 5.31% |
| CC(C)NCc1ccc(-c2cccc(NC(=O)c3cccc(Cl)c3)c2)cc1 | 17.7% | 12.9% | 10.7% |
| O=[N+]([O-])c1cccc(-c2ccc(C=NNc3cc(N4CCCC4)nc(N4CCCC4)n3)o2)c1 | 3.39% | 3.17% | 3.82% |
| O=C(Nc1ccc(-c2ccc(-c3nc4ccccc4[nH]3)s2)cc1)Nc1ccc(F)c(F)c1F | 0.57% | -1.5% | -0.77% |
| Cc1cccc2nc(-c3ccc(-c4ccc(CNCCc5ccncc5)cc4)cc3)[nH]c12 | 13.2% | 21.1% | 10.1% |
| Cc1cc(N[C@@H](CC(C)C)C(=O)NCc2cccc(F)c2)nc(NCCc2ccccc2)n1 | 3.97% | 4.78% | 2.16% |
| CC(NC(=O)c1cc(-c2ccccc2)nc2c1cnn2C(C)C)C1CC1 (stereo unspecified) | 1.45% | 0.66% | 0.29% |
| c1ccc2[nH]c(-c3ccc(-c4ccc(CNC5CC5)cc4)s3)nc2c1 | 0.93% | 0.48% | -2.14% |
| CCOc1cc(C(=O)NCCCN2CCCCC2C)ccc1-c1nc2cc(Cl)ccc2[nH]1 (stereo unspecified) | 2.37% | 2.23% | 0.87% |
